Inconclusive results are not listed. A call without a number means that no potency is given here. The source made the active and inactive calls. The call rests on the fitted dose curve; in most records, active means well fitted cell-killing curve with a large enough effect; inconclusive means small, poorly fitted or top-dose-only effect, or effect the other way; inactive means no such curve, though single readings can be large or run the other way.
Potency means the concentration at half of the fitted maximal effect.

This assay in a line: Quantitative highthroughput screen to assess conditional lethalithy of SEM cells grown in Human Plasma-Like Medium with dialyzed fetal bovine serum (HPLM+ds) (AID 1963882). Further: nearly all actives have a fitted effect of over 35% in size. The settings on record: SEM B-ALL cells in HPLM+ds, CellTiter-Glo viability, 48 h; series mostly up to 45.8 µM. From the text:
Assay Provider: Jason Cantor Ph.D.
Department of Biochemistry
University of Wisconsin-Madison, Madison, WI, USA
Chemical screening studies have identified drug sensitivities across hundreds of cancer cell lines but most putative therapeutics fail to translate. Discovery and development of drug candidates in models that more accurately reflect nutrient levels in human blood is a major challenge. Here we performed high-throughput screens in conventional versus Human Plasma-Like Medium (HPLM) to identify compounds that were "missed" when screening using the artificial culture condition. Sets of conditional anticancer compounds spanned phases of clinical development and included non-oncology drugs were assessed. […] We also traced conditional phenotypes for several chemotherapeutics to availability of HPLM-specific metabolites and confirmed others for compounds whose reported targets are encoded by nonessential genes. Our findings establish generalizable strategies for exploiting conditional lethality in HPLM to reveal therapeutic candidates and mechanisms of action in cancer cells.
Described herein are the results of each viability screens against three cell lines: NOMO1 (an acute myeloid leukemia cell line); P12-Ichikawa (a T-cell acute lymphoblastic leukemia); and SEM (a B-cell ALL). Each assay was screened using 3 different cell culture media: homemade human plasma-Like medium with 10% dialyzed fetal bovine serum (HPLM+ds); RPMI1640 with 10% untreated FBS and 5mM glucose (RPMI+s); and RPMI1640 with 10% dialyzed fetal bovine serum and 5 mM glucose (RPMI+ds).
PROTOCOL TABLE (as described by Inglese J, Shamu CE and Guy RK. 2007)
SEQUENCE No. (e.g., 1, 2, 3, etc.); […] (e.g., Cells, Incubation, Reagent, etc.); VALUE and DESCRIPTION.
1; Cells; 5 uL; white, solid bottom 1536-well Greiner assay plate.
2; Compounds; 23 nL; Kalypsis pin tool (Wako USA) equipped with a 1536-well pin head to transfer to the assay plates.
3; Incubation; 48 hours; 37C incubation.
4; Reagent; 3 uL; CellTiter Glo (Promega).
5; Incubation; 5 min, room temperature
6; Detection; Luminescence, Viewlux PerkinElmer.
NOTES (numbers refer to Sequence numbers above)
1. Briefly, 5 ul of cell reagent was dispensed using a Multidrop Combi Dispenser. The NOMO1 and SEM cells were plated at 500 cells/well and the P12-Ichikawa line at 1000 cells/well.
2. After seeding the cells, 23 nL of MIPE 4.1 library compounds (in DMSO) were added to each plate using a Kalypsys 1536 Pintool dispenser. Bortezomib at final concentration of […] and DMSO were added to each plate as positive and negative controls respectively. For each screen, MIPE 4.1 compounds were added over an eleven-point concentration range […] in 3-fold dilutions.
3. Each plate was covered with a stainless steel gasketed lid to prevent evaporation and incubated for 48 hour at 37C, 95% relative humidity, and 5% CO2.
4-5. Three microliter CellTilter-GloTM luminescent substrate mix (Promega) reagent was added to the assay plate and incubated at room temperature for 5 min.
6. The luminescence signal was measured using a ViewLux (PerkinElmer) multiplate reader with a 2 second exposure time per plate. Data for each compound were normalized as percent viability such that measurements for DMSO and the empty well controls in each plate were defined as 100% and 0%, respectively.
(In general: Cellular ATP, detected with luciferase, serves as a proxy for viable cell number.)
As for `CC(C)(C)OC(=O)Nc1ccc(-c2cc(C(=O)NCCCCCCC(=O)NO)no2)cc1`, the Potency was 3.72 µM (active). As for `O=C(O)CCCCC(CCSCc1ccccc1)SCc1ccccc1` (stereo not given), the entry is “inactive”; as for `CCCS(=O)(=O)Nc1ccc(F)c(C(=O)c2c[nH]c3ncc(Cl)cc23)c1F`, 9.35 µM (active); as for `O[C@@H](COc1cccc2ncccc12)CN1CCN(C2c3ccccc3[C@@H]3[C@H](c4ccccc42)C3(F)F)CC1` (stereo not given in full), “inactive”. In the case of `O=C(Nc1cn[nH]c1-c1nc2ccc(CN3CCOCC3)cc2[nH]1)NC1CC1`, the Potency is 0.0833 µM (active). For `O=c1cc(-c2ccc(O)c(O)c2)oc2cc(O)cc(O)c12` the value was “inactive”; for `O=C(O)CCCc1c[nH]c2ccccc12`, “inactive”; for `CCc1c2c(nc3ccc(O)cc13)-c1cc3c(c(=O)n1C2)COC(=O)[C@]3(O)CC`, 0.0148 µM (active). For `CC(C)C(C)C=CC(C)C1CCC2C3=CC=C4CC(O)CCC4(C)C3CCC21C` (stereo not given) the value was “inactive”. `NC(=O)c1ccc(I)c([N+](=O)[O-])c1`: the Potency result was “inactive”. Turning to `C[C@@H]1C(=O)O[C@H]2CC34[C@H]5C[C@@H](C(C)(C)C)C36[C@H](OC(=O)[C@@H]6O)O[C@@]4(C(=O)O5)[C@]21O` (stereo not given in full), the Potency entry is “inactive”. In the case of `COc1cccc2c(NCc3ccccc3)nc(-n3c(N)nc4ccccc43)nc12`, the Potency was 9.35 µM (active).

Take `CCC1(C)CC(=O)NC1=O` (stereo not given): the Potency entry is “inactive”. As for `OCCN1C[C@H](O)[C@@H](O)[C@H](O)[C@@H]1CO`, the entry is “inactive”; as for `COc1nccc(-c2c(-c3ccc(F)cc3)ncn2C2CCNCC2)n1`, “inactive”. Take `CC1(C)Cc2c(sc(NC(=S)NC(=O)c3ccccc3)c2C(=O)O)CO1`: the Potency entry is “inactive”. As for `OCCn1cc(-c2ccc3c(c2)CCC3=NO)c(-c2ccncc2)n1`, the entry is “inactive”. For `CC(=O)OC1C(C)OC(Oc2c(-c3ccc(O)cc3)oc3cc(O)cc(O)c3c2=O)C(O)C1OC(C)=O` (stereo not given) the value was “inactive”. On to `CN(Cc1cc(Br)cc(Br)c1N)C1CCCCC1`, for which the Potency result was “inactive”. For `CC(C)[C@H](N)C(=O)OCCOCn1cnc2c(=O)[nH]c(N)nc21` the value was “inactive”. For `CCOC(=O)C(C)(C)Oc1ccc(Cl)cc1` the value was “inactive”; for `Nc1ncnc2nc(-c3ccc(N4CCOCC4)nc3)cc(-c3cccc(Br)c3)c12`, “inactive”; for `O=C(CCc1ccc(O)cc1)c1c(O)cc(O)cc1O`, “inactive”.

Take `COc1cc(OC2CCN(C)CC2)ccc1Nc1ncc2c(n1)n(C1CCCC1)c(=O)n2C`: the Potency is 10.5 µM (active). Regarding `CC[C@H](NC(=O)[C@H](C)NC)C(=O)N1C[C@@H](O)C[C@H]1Cc1c(-c2[nH]c3cc(F)ccc3c2C[C@H]2C[C@H](O)CN2C(=O)[C@H](CC)NC(=O)[C@H](C)NC)[nH]c2cc(F)ccc12`, the Potency entry is “inactive”. On to `CC1=CC(=O)c2ccccc2C1=O`, for which the Potency is 16.6 µM (active).

As to `Nc1ccn(C[C@@H](CO)OCP(=O)(O)O)c(=O)n1`, the Potency entry is “inactive”. For the compound `CC(C)n1cnc2c(NCCc3ccc(O)cc3)nc(-c3csc4ccccc34)nc21`, the Potency was 13.2 µM (active). Regarding `O=C1CCC(N2C(=O)c3ccccc3C2=O)C(=O)N1` (stereo not given), the Potency entry was “inactive”. On to `Cc1cc(CS(=O)(=O)c2ccccc2)cc(OCc2ccc(CN3CCC[C@H]3CO)cc2)c1`, for which the Potency is 0.59 µM (active). In the case of `Cc1ccc([C@@H]2O[C@H](CO)[C@@H](O)[C@H](O)[C@@H]2O)cc1Cc1ccc(-c2ccc(F)cc2)s1`, the Potency result was “inactive”. Regarding `O=P(O)(O)C(O)(Cc1cccnc1)P(=O)(O)O`, the Potency entry is “inactive”. As to `CCC(C)(C)c1ccc(CC(C)CN2C[C@@H](C)O[C@@H](C)C2)cc1` (stereo not given in full), the Potency result is “inactive”. For `CC(C)=CCCC(C)=CCCC(C)=CCSc1ccccc1C(=O)O` the value was 6.62 µM (active); for `O=C(N[C@H](CO)[C@H](O)c1ccc([N+](=O)[O-])cc1)C(Cl)Cl`, “inactive”; for `NC1=N[C@H]2[C@H](CS[C@H]2CCCCC(=O)O)N1`, “inactive”.

With `O=C(O)c1ccc2cc(-c3ccc(O)c(C45CC6CC(CC(C6)C4)C5)c3)ccc2c1`, the Potency is 0.372 µM (active). As for `Nc1cccc(-c2cc3c(Oc4cccc(O)c4)ncnc3[nH]2)c1`, the figure is 16.6 µM (active); as for `CCOc1cc(CC(=O)N[C@@H](CC(C)C)c2ccccc2N2CCCCC2)ccc1C(=O)O`, “inactive”; as for `COc1cccc(N(C)C(=S)Oc2ccc3c(c2)CCCC3)n1`, “inactive”.

Source of the values: PubChem BioAssay (NCATS).
